Our source for the survival values is PubChem BioAssay AID463173 (ICCB-Longwood Screening Facility, Harvard Medical School, 2010).

Structures are written as SMILES. The campaign covered roughly 52,000 compounds. About 4,300 (8.3%) were called active. This is one part of a sample in which actives are shown more often than they occur. Values without a mark were called inactive. No stated cut-off is given here; in the data, active means survival mostly below about 52% (no sharp cut-off); inactive means mostly above about 56%.

The assay relates to DeltatarO mutant. The assay can be described thus: growth inhibition of S. aureus wild type versus tarO mutant, primary screen, teichoic acid synthesis inhibitors, RN4220, OD600 (AID 463173). As to conditions: OD600, 18 h, stronger effect = lower value, screened at 18.75 µg/mL (by protocol).
`O=C(CCCCn1c(=O)c2ccccc2n(CC(=O)Nc2ccc(F)cc2F)c1=O)NCc1ccccc1Cl`: the survival is 100%. On to `CC1=C(C(=O)Nc2ccccc2C)C(c2ccccn2)n2ncnc2N1` (stereo unspecified), for which the survival is 94%. Next, `O=C(N/N=C/c1ccc(OC(=O)c2ccco2)cc1)c1ccccn1`: 92%; `CCS(=O)(=O)N1CCc2cc(C(=O)NCc3ccc(OC)cc3)ccc21`: 89%. For the molecule `COc1ccc(CCNC(=O)c2cc3c(=O)n4cccc(C)c4nc3n2C)cc1`, the survival is 67%.

For the molecule `CC1=C(c2ccc(C)c(C)c2)S(=O)(=O)N=C1N1CCC(C(=O)Nc2cccc(F)c2)CC1`, the survival is 79%. Regarding `O=C(CSc1nnc(-c2ccc([N+](=O)[O-])cc2)o1)Nc1ccccc1`, the survival is 81%.

Take `CCOc1ccccc1NC(=O)CN1C(=O)C(=O)c2ccccc21`: the survival is 94%. `O=C(NC1CCCCC1)c1ccc(CSc2nc3cccnc3n2Cc2ccc(F)cc2)cc1`: the survival is 25% (active).

With `CCCOC(=O)c1c(-c2ccccc2)c(-c2ccccc2)nn(C)c1=O`, the survival was 60%. For `Oc1c(C(c2ccc(F)cc2)N2CCN(Cc3ccccc3)CC2)sc2nc(-c3ccco3)nn12` (stereo unspecified), the survival is 73%. Next, `CCN(c1ccccc1)c1nnc(NC(=O)Nc2ccc(Br)cc2F)s1`: 97%; `O=C(CSc1nc(-c2ccc(F)cc2)cc(C(F)(F)F)n1)NCCc1ccccc1`: 73%; `CCc1cccc(C)c1NC(=O)Cn1nc(C)c2nn(-c3ccc(Cl)cc3)c(C)c2c1=O`: 124%. Under `COc1ccc(-c2nc(CSCC(=O)NCCc3ccc(C)cc3)c(C)o2)cc1OC` stands 56%; under `COc1ccc(NC(=O)C(C)N2CCN(C)CC2)cc1` (stereo unspecified), 86%; under `CCc1nn(CC(=O)NCCC(C)C)c(=O)c2cc3occc3n12`, 125%. Next, `CC(CNC(=O)CCCn1c(=O)c2cccn2c2ccc(F)cc21)c1ccccc1` (stereo unspecified): 35% (active); `Cc1ccc(N2C(=O)C(CC(=O)Nc3ccccc3)N(CCC3=CCCCC3)C2=O)cc1` (stereo unspecified): 67%; `COc1ccc(Cn2c(CCC(=O)Nc3ccc(Br)c(C)c3)nc3cccnc32)cc1`: 71%. As for `CCN(CC)c1nc(-c2ccccc2Cl)c2cc(Br)ccc2n1`, the survival was 55%. As to `COc1ccc(C)cc1NC(=O)C(CCSC)NS(=O)(=O)c1ccc2c(c1)oc(=O)n2C` (stereo unspecified), the survival is 95%. Under `O=C(CSc1nnc2scc(-c3ccc(Cl)cc3)n12)Nc1ccc(F)cc1` stands 57%; under `CCOC(=O)c1cc(-c2ccccc2)n(-c2cccc(C(=O)Nc3ccc(OCC)cc3)c2)c1C`, 37% (active).

In the case of `O=C(c1ccc(F)cc1)N1CCC(c2nc3ccccc3s2)CC1`, the survival was 76%. On to `COc1ccccc1-c1nc(SCC(=O)c2ccccc2)n[nH]1`, for which the survival is 53% (active).
